Drawing on paper PMC7862700, “An all-to-all approach to the identification of sequence-specific readers for epigenetic DNA modifications on cytosine”, this text covers binding signal for one sequence.

What all share (assay): DAPPL (digital affinity profiling via proximity ligation, sequencing); 10 mM Tris-HCl pH 7.5, 50 mM NaCl, 1 mM DTT, 4% glycerol, room temperature, 30 min; GST-TFs on glutathione beads, 16-mer random dsDNA library, 0.1% formaldehyde crosslink after washing; high values mean tight binding
Holding throughout (details): protein: recombinant; tags: N-terminal GST; dsDNA, one strand shown

The target of one experiment is T1, ELK1 (Homo sapiens, UniProt P19419 1-428).
T1 sequence: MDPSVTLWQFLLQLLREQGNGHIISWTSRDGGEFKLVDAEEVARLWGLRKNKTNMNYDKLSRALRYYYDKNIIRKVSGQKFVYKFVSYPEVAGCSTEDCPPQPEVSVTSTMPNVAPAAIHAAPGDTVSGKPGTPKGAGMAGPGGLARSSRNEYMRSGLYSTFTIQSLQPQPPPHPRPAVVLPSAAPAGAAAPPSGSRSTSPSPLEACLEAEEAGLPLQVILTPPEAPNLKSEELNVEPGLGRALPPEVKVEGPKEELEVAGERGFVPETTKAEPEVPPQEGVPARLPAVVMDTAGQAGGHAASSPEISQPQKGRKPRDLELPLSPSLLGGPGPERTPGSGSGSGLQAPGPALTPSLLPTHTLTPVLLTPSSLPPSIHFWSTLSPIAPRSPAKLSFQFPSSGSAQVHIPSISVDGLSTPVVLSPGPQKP
In short, it runs like this: (§1)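 Binding signal is each hexamer's read frequency for a factor divided by its frequency in the tag-only sample. The factors were GST-fused human transcription factors from yeast, captured on glutathione beads, DNA-barcoded and pooled with that sample. Pools were incubated with 200 nmole of a random double-stranded 16-mer DNA library in Tris/NaCl/DTT/glycerol buffer at room temperature for 30 min, then washed, crosslinked with 0.1% formaldehyde, proximity-ligated with BsaI/T4 ligase (1 h, 37 °C), PCR-amplified and sequenced on an Illumina NextSeq500.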

The next experiment concerns the target T2, GABPA (Homo sapiens, UniProt Q06546 1-454).
T2 sequence: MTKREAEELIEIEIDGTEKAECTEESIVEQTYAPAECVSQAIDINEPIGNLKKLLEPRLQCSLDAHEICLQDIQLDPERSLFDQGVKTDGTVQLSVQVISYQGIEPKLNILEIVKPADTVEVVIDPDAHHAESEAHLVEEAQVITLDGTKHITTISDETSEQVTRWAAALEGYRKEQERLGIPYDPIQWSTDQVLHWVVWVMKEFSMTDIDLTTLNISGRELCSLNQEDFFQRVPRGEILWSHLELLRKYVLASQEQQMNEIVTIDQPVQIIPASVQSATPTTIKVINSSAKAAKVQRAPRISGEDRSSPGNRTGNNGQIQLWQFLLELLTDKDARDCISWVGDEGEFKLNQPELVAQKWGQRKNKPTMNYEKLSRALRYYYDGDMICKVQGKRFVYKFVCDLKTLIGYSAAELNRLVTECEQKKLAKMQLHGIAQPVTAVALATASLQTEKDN
The method, boiled down: as §1

The next experiment concerns the target T3, ERG (Homo sapiens, UniProt P11308 1-479).
T3 sequence: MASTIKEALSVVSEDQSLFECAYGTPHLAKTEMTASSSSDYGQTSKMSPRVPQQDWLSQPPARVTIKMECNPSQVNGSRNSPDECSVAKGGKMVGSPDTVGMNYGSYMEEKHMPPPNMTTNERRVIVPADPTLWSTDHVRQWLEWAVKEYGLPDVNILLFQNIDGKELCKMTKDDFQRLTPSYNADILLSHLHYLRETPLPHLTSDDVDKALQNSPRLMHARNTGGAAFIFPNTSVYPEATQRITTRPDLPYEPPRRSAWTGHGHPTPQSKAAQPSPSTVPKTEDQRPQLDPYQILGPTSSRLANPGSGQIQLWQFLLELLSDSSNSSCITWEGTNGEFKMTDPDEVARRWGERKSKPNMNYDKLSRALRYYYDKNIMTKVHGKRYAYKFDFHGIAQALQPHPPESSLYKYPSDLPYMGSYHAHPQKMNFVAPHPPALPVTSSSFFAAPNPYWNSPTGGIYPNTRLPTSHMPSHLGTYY
In short, it runs like this:
as §1

Another experiment concerns the target ELF1 (Homo sapiens, UniProt P32519 1-619). The method, boiled down: as §1
The target in another experiment is T4, EHF (Homo sapiens, UniProt Q9NZC4 1-300).
T4 sequence: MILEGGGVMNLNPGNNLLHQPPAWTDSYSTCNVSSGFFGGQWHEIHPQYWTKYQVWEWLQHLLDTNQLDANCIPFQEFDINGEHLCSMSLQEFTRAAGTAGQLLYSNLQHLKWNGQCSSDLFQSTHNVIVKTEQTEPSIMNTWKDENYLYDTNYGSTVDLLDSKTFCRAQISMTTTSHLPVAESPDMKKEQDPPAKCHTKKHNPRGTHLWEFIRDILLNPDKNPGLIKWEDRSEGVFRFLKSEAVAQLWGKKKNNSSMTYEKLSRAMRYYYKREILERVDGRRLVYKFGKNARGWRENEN
The method, boiled down:
as §1

The next experiment has as its target SPI1 (Homo sapiens, UniProt P17947 1-270). In short, it runs like this:
as §1

A further experiment has as its target SPIB (Homo sapiens, UniProt Q01892 1-262). In short, it runs like this: as §1
The target of a further experiment is T5, FEV (Homo sapiens, UniProt Q99581 1-238).
T5 sequence: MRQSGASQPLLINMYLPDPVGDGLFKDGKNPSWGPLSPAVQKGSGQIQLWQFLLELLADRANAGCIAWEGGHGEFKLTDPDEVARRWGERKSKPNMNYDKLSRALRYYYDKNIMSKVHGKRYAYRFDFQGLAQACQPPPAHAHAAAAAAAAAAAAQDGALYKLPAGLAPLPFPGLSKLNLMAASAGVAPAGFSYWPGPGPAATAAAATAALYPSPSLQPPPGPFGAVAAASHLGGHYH
The method, boiled down:
as §1

A further experiment has as its target ETV5 (Homo sapiens, UniProt P41161 1-510). The method, boiled down:
as §1

Another experiment concerns the target ELF4 (Homo sapiens, UniProt Q99607 1-663). The method, boiled down:
as §1

For a further experiment, the target named is T6, ELK4 (Homo sapiens, UniProt P28324-2 1-405).
T6 sequence: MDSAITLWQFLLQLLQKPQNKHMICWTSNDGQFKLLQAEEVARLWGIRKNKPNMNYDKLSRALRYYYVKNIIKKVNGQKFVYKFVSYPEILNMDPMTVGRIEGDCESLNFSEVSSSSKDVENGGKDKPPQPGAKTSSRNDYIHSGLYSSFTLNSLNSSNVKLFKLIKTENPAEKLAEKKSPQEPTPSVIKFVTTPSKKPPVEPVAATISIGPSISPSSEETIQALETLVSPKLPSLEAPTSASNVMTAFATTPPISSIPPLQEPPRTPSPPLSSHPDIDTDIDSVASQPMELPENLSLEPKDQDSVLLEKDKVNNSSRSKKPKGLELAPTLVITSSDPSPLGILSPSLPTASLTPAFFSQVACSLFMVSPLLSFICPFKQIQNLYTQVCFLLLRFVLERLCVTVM
In short, it runs like this:
as §1

For another experiment, the target named is T7, ETV2 (Homo sapiens, UniProt O00321 1-342).
T7 sequence: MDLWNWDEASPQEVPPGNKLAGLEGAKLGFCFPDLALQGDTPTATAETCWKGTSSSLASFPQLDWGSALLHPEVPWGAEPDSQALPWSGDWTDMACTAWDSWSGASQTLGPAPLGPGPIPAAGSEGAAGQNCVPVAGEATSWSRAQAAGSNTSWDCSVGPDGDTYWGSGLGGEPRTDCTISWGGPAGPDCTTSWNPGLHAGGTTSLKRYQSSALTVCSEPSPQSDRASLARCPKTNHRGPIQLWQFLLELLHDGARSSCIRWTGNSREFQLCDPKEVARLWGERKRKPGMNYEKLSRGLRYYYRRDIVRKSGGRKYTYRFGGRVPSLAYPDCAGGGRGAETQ
The method, boiled down:
as §1

Another experiment deals with ETV1 (Homo sapiens, UniProt P50549 1-477). The method, boiled down:
as §1

The next experiment addresses T8, ERF (Homo sapiens, UniProt P50548 1-548).
T8 sequence: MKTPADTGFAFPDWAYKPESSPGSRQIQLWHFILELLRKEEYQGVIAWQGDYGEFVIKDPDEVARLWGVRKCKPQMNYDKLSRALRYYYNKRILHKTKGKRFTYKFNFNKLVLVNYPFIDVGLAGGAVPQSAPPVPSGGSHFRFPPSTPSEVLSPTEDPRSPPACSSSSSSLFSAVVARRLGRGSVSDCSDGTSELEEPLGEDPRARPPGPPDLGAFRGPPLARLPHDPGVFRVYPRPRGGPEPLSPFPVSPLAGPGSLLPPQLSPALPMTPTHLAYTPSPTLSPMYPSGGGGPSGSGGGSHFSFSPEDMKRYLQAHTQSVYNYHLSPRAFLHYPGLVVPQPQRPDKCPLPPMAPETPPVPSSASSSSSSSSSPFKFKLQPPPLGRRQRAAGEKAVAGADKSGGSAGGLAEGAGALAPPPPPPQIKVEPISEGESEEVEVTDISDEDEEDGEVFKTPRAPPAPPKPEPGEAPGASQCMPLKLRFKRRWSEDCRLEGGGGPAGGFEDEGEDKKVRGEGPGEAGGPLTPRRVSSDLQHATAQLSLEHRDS
The method, boiled down:
as §1

The next experiment deals with T9, ETV3L (Homo sapiens, UniProt Q6ZN32 1-361).
T9 sequence: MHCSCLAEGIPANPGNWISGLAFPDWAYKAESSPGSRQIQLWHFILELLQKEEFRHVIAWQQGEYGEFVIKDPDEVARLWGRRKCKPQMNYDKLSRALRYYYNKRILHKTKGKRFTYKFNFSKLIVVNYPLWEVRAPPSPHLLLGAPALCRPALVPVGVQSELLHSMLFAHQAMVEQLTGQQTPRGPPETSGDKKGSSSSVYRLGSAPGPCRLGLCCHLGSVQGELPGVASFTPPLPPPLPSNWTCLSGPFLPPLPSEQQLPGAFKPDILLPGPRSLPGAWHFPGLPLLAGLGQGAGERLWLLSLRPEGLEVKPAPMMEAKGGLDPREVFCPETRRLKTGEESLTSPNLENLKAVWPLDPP
The method, boiled down:
as §1

A further experiment has as its target T10, ETS2 (Homo sapiens, UniProt P15036 1-469).
T10 sequence: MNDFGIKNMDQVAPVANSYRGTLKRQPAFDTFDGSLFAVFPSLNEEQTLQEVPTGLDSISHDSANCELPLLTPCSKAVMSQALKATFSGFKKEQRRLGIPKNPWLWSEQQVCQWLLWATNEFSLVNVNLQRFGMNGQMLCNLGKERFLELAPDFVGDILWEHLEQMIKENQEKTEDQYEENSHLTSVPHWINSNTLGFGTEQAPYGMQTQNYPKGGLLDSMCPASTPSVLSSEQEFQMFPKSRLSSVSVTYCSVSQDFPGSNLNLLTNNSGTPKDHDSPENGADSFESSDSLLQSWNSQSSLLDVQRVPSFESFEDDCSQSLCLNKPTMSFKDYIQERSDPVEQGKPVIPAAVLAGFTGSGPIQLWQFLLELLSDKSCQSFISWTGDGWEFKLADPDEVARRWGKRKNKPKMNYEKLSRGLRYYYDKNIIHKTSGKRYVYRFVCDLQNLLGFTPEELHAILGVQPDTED
The method, boiled down:
as §1

The next experiment addresses T11, ETV7 (Homo sapiens, UniProt Q9Y603 1-341).
T11 sequence: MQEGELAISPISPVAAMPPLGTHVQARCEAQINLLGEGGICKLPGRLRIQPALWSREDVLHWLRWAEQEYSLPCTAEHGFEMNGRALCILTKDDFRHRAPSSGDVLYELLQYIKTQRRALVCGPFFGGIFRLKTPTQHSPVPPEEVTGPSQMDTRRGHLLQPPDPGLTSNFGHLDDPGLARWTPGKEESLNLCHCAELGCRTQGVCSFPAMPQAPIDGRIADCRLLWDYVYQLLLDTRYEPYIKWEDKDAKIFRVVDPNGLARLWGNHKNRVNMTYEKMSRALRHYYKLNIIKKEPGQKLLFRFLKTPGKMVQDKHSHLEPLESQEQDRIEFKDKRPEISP
The method, boiled down:
as §1

The target in another experiment is T12, ETV3 (Homo sapiens, UniProt P41162-2 1-143).
T12 sequence: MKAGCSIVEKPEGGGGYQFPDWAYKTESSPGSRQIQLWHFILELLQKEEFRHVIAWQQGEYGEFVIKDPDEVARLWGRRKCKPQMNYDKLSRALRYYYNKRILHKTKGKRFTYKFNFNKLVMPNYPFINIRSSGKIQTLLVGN
The method, boiled down:
as §1

Sequence of SPIB (Q01892 whole entry): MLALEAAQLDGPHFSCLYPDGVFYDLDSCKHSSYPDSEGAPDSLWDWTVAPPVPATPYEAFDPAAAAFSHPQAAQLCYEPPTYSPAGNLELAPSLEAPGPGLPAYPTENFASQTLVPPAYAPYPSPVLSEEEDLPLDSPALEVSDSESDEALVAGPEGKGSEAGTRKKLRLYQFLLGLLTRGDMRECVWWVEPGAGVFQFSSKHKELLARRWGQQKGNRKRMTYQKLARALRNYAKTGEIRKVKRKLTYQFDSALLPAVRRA
Sequence of ETV5 (P41161 whole entry): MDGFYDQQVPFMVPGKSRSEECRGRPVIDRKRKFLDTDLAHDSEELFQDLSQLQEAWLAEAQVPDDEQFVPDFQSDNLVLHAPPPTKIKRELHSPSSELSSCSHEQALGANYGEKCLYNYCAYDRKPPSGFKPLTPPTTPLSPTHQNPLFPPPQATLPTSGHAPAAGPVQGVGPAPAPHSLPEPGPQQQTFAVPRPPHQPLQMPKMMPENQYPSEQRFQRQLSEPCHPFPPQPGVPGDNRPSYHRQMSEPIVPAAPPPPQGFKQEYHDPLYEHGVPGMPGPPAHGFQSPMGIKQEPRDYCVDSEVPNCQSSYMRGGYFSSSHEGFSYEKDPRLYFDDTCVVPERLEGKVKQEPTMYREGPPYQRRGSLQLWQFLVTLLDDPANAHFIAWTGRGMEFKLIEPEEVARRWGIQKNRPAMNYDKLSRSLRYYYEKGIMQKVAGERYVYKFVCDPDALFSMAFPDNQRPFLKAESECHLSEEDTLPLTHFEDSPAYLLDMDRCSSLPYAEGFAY
Sequence of ELF4 (Q99607 whole entry): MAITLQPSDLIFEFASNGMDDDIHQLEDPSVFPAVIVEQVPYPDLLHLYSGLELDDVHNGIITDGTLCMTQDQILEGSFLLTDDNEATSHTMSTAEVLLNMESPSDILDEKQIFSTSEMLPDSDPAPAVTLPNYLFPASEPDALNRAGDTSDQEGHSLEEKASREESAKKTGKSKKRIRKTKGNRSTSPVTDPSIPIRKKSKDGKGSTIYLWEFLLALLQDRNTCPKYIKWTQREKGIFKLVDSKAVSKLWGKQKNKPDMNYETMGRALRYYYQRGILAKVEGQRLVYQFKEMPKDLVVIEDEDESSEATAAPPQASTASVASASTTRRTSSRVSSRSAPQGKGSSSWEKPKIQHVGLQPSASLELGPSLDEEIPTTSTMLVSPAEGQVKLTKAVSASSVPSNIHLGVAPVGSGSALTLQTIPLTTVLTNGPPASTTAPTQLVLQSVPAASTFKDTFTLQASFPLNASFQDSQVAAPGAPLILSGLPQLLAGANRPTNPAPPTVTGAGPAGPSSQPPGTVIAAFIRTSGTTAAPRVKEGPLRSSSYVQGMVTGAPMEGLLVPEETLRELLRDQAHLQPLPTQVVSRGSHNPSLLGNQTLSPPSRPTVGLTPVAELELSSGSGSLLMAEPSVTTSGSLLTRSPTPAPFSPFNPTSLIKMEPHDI
Sequence of ELF1 (P32519 whole entry): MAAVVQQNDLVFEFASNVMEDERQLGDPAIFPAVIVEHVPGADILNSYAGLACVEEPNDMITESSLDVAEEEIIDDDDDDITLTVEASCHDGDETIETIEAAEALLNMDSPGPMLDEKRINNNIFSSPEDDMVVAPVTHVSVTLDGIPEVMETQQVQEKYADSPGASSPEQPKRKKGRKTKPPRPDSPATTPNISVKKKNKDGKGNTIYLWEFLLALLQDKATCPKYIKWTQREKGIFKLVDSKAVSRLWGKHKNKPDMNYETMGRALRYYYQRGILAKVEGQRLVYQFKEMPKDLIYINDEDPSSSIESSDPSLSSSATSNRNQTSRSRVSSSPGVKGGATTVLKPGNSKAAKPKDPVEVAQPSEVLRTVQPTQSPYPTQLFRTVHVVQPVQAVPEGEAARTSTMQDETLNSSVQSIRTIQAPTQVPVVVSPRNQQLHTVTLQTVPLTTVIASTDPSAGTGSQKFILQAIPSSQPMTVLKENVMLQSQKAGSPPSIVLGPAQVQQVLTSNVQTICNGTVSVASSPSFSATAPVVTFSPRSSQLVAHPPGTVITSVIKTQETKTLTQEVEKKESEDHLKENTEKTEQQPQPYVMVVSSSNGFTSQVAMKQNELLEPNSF
Sequence of ETV1 (P50549 whole entry): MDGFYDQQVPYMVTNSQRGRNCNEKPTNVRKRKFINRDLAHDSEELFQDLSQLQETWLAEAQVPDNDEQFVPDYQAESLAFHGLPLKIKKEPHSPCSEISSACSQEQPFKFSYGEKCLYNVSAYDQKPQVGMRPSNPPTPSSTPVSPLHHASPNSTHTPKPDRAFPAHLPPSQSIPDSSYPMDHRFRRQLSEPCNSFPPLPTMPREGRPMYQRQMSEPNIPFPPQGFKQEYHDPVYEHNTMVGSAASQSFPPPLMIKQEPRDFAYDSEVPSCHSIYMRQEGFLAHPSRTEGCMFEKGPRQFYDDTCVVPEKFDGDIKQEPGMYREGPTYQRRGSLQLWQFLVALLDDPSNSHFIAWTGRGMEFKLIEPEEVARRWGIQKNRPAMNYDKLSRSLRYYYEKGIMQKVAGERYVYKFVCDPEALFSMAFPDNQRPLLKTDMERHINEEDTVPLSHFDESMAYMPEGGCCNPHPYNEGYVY

Turning to TGCAGC, the binding signal in the experiment with ELK1 was 1.07 fold enrichment (6-mer frequency, TF over GST control); with GABPA, 1.16 fold enrichment (6-mer frequency, TF over GST control); with ERG, 1.06 fold enrichment (6-mer frequency, TF over GST control); with ELF1, 1.09 fold enrichment (6-mer frequency, TF over GST control); in the experiment with EHF, 1.09 fold enrichment (6-mer frequency, TF over GST control); in the experiment with SPI1, 1.02 fold enrichment (6-mer frequency, TF over GST control). Also, the binding signal was 1.17 fold enrichment (6-mer frequency, TF over GST control) in the experiment with SPIB; 1.08 fold enrichment (6-mer frequency, TF over GST control) with FEV; 1.03 fold enrichment (6-mer frequency, TF over GST control) in the experiment with ETV5; 1.1 fold enrichment (6-mer frequency, TF over GST control) with ELF4; 1.15 fold enrichment (6-mer frequency, TF over GST control) in the experiment with ELK4; 1.12 fold enrichment (6-mer frequency, TF over GST control) in the experiment with ETV2. Besides, the binding signal in the experiment with ETV1 was 1.02 fold enrichment (6-mer frequency, TF over GST control); in the experiment with ERF, 1.13 fold enrichment (6-mer frequency, TF over GST control); with ETV3L, 1.07 fold enrichment (6-mer frequency, TF over GST control); with ETS2, 1.1 fold enrichment (6-mer frequency, TF over GST control); in the experiment with ETV7 it was 1.04 fold enrichment (6-mer frequency, TF over GST control); with ETV3, 1.05 fold enrichment (6-mer frequency, TF over GST control).
